Inconclusive results are not listed. A call without a number means that no potency is given here. A number with no mark means an inactive call. Active and inactive are the calls of the source. Calls follow the shape of the dose curve; as a rule, active = well fitted curve in the direction sought with a large enough effect; inconclusive = small, poorly fitted or top-dose-only effect, or another doubt; inactive = no such curve, though single readings can be large; an effect the other way counts as inactive or inconclusive.
Columns and labels:
[1] = target: Rap guanine nucleotide exchange factor 3 (Homo sapiens) (UniProt O95398); assay: Confirmatory qHTS for antagonist of cAMP-regulated guanine nucleotide exchange factor 3 (EPAC1) (AID 1645880); also: nearly all actives have a fitted effect of over 55% in size; also: potency is read from the fitted curve at half-maximal effect
Rap guanine nucleotide exchange factor 3 (Homo sapiens), sequence (O95398 whole entry, looked up): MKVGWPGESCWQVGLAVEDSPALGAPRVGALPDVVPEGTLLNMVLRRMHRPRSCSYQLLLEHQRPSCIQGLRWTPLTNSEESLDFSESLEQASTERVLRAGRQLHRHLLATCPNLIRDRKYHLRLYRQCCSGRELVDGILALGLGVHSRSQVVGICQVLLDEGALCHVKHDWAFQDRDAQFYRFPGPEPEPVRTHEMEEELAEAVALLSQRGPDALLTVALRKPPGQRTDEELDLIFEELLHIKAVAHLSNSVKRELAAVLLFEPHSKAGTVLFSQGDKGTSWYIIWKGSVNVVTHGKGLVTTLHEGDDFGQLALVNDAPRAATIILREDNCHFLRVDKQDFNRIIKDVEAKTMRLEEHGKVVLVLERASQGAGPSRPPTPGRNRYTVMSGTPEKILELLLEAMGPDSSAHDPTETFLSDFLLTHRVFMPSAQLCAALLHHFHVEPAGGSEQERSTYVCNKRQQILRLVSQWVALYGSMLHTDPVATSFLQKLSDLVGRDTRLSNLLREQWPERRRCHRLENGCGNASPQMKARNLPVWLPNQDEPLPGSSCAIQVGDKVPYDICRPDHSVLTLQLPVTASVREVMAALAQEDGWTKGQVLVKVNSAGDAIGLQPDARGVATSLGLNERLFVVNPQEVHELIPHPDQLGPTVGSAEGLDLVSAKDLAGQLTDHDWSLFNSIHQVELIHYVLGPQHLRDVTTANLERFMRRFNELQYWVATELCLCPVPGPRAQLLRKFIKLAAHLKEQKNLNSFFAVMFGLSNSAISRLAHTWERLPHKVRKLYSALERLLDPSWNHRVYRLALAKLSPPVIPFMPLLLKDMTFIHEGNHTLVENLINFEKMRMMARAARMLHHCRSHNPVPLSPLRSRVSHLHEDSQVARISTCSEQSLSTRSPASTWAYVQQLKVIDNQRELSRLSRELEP
Outline: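 Released BODIPY-GDP fluoresces less than Rap1-bound BODIPY-GDP; the signal is followed at 480/540 nm at 5-min intervals over 30 min, after 5 min at room temperature. Reactions contain 100 nM EPAC1, 250 nM RAP1B-BODIPY-GDP and 50 uM GDP; results are normalized to ATA and DMSO.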

[2] = target: Rap guanine nucleotide exchange factor 3 (Homo sapiens) (UniProt O95398); assay: Confirmatory qHTS for agonist of cAMP-regulated guanine nucleotide exchange factor 3 (EPAC1) (AID 1645881); also: nearly all actives have a fitted effect of over 75% in size; also: potency is read from the fitted curve at half-maximal effect;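 as to activation: EPAC1 catalysed release of BODIPY-GDP from Rap1B seen as fluorescence loss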
[3] = target: Rap guanine nucleotide exchange factor 4 (Homo sapiens) (UniProt Q8WZA2); assay: Confirmatory qHTS for agonist of cAMP-regulated guanine nucleotide exchange factor 4 (EPAC2) (AID 1645884);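 also: nucleotide exchange releases bodipy-GDP from Rap1 and this lowers its fluorescence; nearly all actives have a fitted effect of over 65% in size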; also: potency is read from the fitted curve at half-maximal effect
Rap guanine nucleotide exchange factor 4 (Homo sapiens), sequence (Q8WZA2 whole entry, looked up): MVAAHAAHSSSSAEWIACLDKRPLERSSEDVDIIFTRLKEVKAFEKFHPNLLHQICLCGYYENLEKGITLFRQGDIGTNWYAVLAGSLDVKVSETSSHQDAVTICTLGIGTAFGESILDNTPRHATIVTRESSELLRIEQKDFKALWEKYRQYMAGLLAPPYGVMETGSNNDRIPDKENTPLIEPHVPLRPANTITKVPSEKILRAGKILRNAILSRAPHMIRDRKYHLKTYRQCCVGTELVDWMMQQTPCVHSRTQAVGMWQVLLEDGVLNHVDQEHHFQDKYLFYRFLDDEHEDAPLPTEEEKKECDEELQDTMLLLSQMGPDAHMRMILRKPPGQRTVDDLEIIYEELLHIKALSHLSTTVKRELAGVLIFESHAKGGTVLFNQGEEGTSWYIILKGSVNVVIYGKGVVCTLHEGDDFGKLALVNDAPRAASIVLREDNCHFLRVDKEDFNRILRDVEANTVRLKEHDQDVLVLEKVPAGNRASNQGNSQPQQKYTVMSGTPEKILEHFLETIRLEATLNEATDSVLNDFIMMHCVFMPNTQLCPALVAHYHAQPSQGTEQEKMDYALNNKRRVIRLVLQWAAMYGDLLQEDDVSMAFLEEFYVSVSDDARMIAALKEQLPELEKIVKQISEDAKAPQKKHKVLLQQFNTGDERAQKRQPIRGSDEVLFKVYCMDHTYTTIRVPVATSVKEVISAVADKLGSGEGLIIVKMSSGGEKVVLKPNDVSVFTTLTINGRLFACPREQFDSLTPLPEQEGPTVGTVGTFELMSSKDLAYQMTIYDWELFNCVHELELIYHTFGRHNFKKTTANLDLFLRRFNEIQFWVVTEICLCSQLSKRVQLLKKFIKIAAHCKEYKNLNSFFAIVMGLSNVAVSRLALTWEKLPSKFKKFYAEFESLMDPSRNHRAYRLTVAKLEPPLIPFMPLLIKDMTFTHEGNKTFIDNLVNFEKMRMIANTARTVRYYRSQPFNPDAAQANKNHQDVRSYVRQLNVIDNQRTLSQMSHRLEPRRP

[4] = target: Rap guanine nucleotide exchange factor 4 (Homo sapiens) (UniProt Q8WZA2); assay: Confirmatory qHTS for antagonist of cAMP-regulated guanine nucleotide exchange factor 4 (EPAC2) (AID 1645885); also: nearly all actives have a fitted effect of over 25% in size; also: potency is read from the fitted curve at half-maximal effect
[5] = target: Rap guanine nucleotide exchange factor 3 (Homo sapiens) (UniProt O95398); assay: Counterscreen qHTS for antagonist of cAMP-regulated guanine nucleotide exchange factor 3 (EPAC1) (AID 1645888)
Outline: (§1)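 Rap1B–BODIPY-GDP (250 nM) with 50 uM GDP; compounds pin-transferred to 9.74 nM–152 uM final (activator) or from 7.32 nM upwards (inhibitor). Fluorescence Ex/Em 480/540 nm read at 5 and 30 min, then after adding cAMP or buffer, at room temperature.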

[6] = target: Rap guanine nucleotide exchange factor 3 (Homo sapiens) (UniProt O95398); assay: Counterscreen qHTS for agonist of cAMP-regulated guanine nucleotide exchange factor 3 (EPAC1) (AID 1645889); also: nearly all actives have a fitted effect of over 40% in size; also: potency is read from the fitted curve at half-maximal effect
Outline: as §1

SMILES | Potency [1] | Potency [2] | activation [3] | Potency [4] | activity change, negative = inhibition [5] | activation [6] | Potency [3] | Potency [5] | Potency [6] | outcome [4]
Cn1c(COc2ccc(Cl)cc2)nc2ccccc2c1=O | 25.1 µM (active) | inactive | 4.13% [at 17.1 µM, percent relative to cAMP agonist control] | inactive | 1.04% [at 30.8 µM] | 5.9% [at 30.8 µM] |  |  |  | 
O=C(O)CN1C(=O)/C(=C\c2cccc(OCc3ccc(Cl)cc3Cl)c2)SC1=S | 44.7 µM (active) | inactive | 19.7% [at 17.1 µM, percent relative to cAMP agonist control] | 0.301 µM (active) | -5.98% [at 30.8 µM] | 8.88% [at 30.8 µM] |  |  |  | 
COc1ccccc1/C=C/C=C1\Oc2c(ccc(O)c2CN2CCN(CCO)CC2)C1=O | inactive | 100 µM (active) |  | 84.9 µM (active) |  |  | 100 µM (active) | inactive | 39.8 µM (active) | 
COc1ccc(Br)cc1CNC(=O)c1ccc2nc(C(C)C)oc2c1 | inactive | inactive |  |  |  |  | inactive | inactive | inactive | inactive [at 12.7 µM]
Cc1nc(-c2cccc(NC(=O)Cc3ccccc3)c2)cs1 | inactive | inactive | 1.14% [at 17.1 µM, percent relative to cAMP agonist control] | inactive | -17.6% [at 30.8 µM] | 2.08% [at 30.8 µM] |  |  |  | 
CCOc1nc(C)cc(C)c1S(=O)(=O)c1ccc(Cl)cc1 | inactive | inactive | -7.98% [at 17.1 µM, percent relative to cAMP agonist control] | inactive | 0.426% [at 30.8 µM] | 9.26% [at 30.8 µM] |  |  |  | 
O=C(O)C1CSC(c2ccco2)N1 (centres undefined) | inactive | inactive | 15.3% [at 17.1 µM, percent relative to cAMP agonist control] | inactive | -26.6% [at 30.8 µM] | 2.32% [at 30.8 µM] |  |  |  | 
Cc1ccc(Sc2ccc(S(=O)(=O)Nc3ccc(C(=O)O)cc3)cc2)cc1C | 67.5 µM (active) | inactive |  | inactive |  |  | inactive | inactive | inactive | 
C=CCn1c(C)cc(C(=O)Cn2ncc(Cl)c(Cl)c2=O)c1C | 37.9 µM (active) | inactive |  | inactive |  |  | inactive | inactive | inactive | 
COc1ccc(CCNC(=O)CCCCCn2c(SCC(N)=O)nc3cc4c(cc3c2=O)OCO4)cc1OC | inactive | inactive |  | inactive |  |  | inactive | inactive | inactive | 
Cc1ccn2cc(CNC(=O)c3cccs3)nc2c1 | inactive | inactive |  | inactive |  |  | inactive | inactive | inactive | 
COc1ccc(C=NNc2ccc([N+](=O)[O-])cc2S(=O)(=O)Nc2ccccc2C(=O)O)cc1OC | 25.1 µM (active) | inactive | -2.2% [at 17.1 µM, percent relative to cAMP agonist control] | inactive | -11.2% [at 30.8 µM] | 21.9% [at 30.8 µM] |  |  |  | 
O=[N+]([O-])c1cc([N+](=O)[O-])c2nonc2c1Nc1ccc(O)cc1 | 75.7 µM (active) | inactive |  | 42.6 µM (active) |  |  | inactive | inactive | inactive | 
CC1(C(=O)NS(=O)(=O)c2ccc(Cl)s2)CCN1C(=O)C1(c2ccccc2)CCCC1 (centres undefined) | 37.9 µM (active) | inactive |  | 8.49 µM (active) |  |  | inactive | inactive | inactive | 
COn1c(-c2ccc(Cl)cc2Cl)nc2ncccc21 | inactive | inactive |  | 84.9 µM (active) |  |  | inactive | inactive | inactive | 
Cc1cc(NCc2ccco2)n2c(nc3ccccc32)c1C#N | inactive | inactive |  | inactive |  |  | inactive | inactive | inactive | 
Cc1cc(=O)n(C2CCS(=O)(=O)C2)[nH]1 (centres undefined) | inactive | inactive |  | inactive |  |  | inactive | inactive | 4.47 µM (active) | 

SMILES | Potency [1] | Potency [2] | activation [3] | Potency [4] | activity change, negative = inhibition [5] | activation [6] | Potency [3] | Potency [5] | Potency [6] | outcome [4]
Cc1ccc(-n2nc3c(=O)n(CCCC(=O)NCc4ccccc4F)nc(C)c3c2C)cc1 | inactive | inactive |  | inactive |  |  | inactive | inactive | inactive | 
COc1ccc(C(=O)COC(=O)CCN2C(=O)C3CC=CCC3C2=O)c(OC)c1 (centres undefined) | inactive | inactive | 1.05% [at 17.1 µM, percent relative to cAMP agonist control] | inactive | -27.6% [at 30.8 µM] | -0.565% [at 30.8 µM] |  |  |  | 
COc1ccccc1N1CCN(c2ncnc3onc(-c4ccc(F)cc4)c23)CC1 | inactive | inactive |  | inactive |  |  | inactive | inactive | inactive | 
COc1cnc(-c2ccccn2)nc1Oc1c(C)cccc1C | inactive | inactive |  | inactive |  |  | inactive | inactive | inactive | 
COc1ccc(CC(=O)Nc2nc(-c3cccnc3)cs2)cc1 | inactive | inactive | 15.1% [at 17.1 µM, percent relative to cAMP agonist control] | inactive | -4.63% [at 30.8 µM] | -9.76% [at 30.8 µM] |  |  |  | 
C=CCNC(=O)C1CC1(c1cccc(C)c1)c1cccc(C)c1 (centres undefined) | inactive | inactive |  | inactive |  |  | inactive | inactive | inactive | 
Cc1ccccc1-c1cc(C(=O)NCc2ccc3c(c2)OCO3)n(CC2CC(c3cccnc3)=NO2)n1 (centres undefined) | inactive | inactive |  | inactive |  |  | inactive | inactive | inactive | 
CCCc1[nH]nc2c1C(c1cccnc1)C(C#N)=C(N)O2 (centres undefined) | inactive | inactive | 5.78% [at 17.1 µM, percent relative to cAMP agonist control] | inactive | -9.67% [at 30.8 µM] | -0.109% [at 30.8 µM] |  |  |  | 
O=C(NCCOc1ccccc1-c1ccccc1)c1ccco1 | inactive | inactive | 6.96% [at 17.1 µM, percent relative to cAMP agonist control] | inactive | -5.39% [at 30.8 µM] | 12.2% [at 30.8 µM] |  |  |  | 
COc1ccccc1/C=C1\SC(=S)N(NS(=O)(=O)c2ccc(C)cc2)C1=O | 12.6 µM (active) | inactive | 1.14% [at 17.1 µM, percent relative to cAMP agonist control] | inactive | 2.6% [at 30.8 µM] | -16.6% [at 30.8 µM] |  |  |  | 
CCc1ccc(OCCCSc2nc(-c3ccc(C(C)(C)C)cc3)nc3cc(=O)[nH]n23)cc1 | 42.6 µM (active) | inactive |  | inactive |  |  | inactive | inactive | inactive | 
CC1Cc2nc(SCC(=O)NCc3ccccc3)n(Cc3ccccc3)c(=O)c2S1 (centres undefined) | inactive | inactive | 2.68% [at 17.1 µM, percent relative to cAMP agonist control] | inactive | 0.448% [at 30.8 µM] | 14% [at 30.8 µM] |  |  |  | 
Cc1cc(-c2csc(N)n2)c(C)n1CCC(C)C | inactive | inactive |  | inactive |  |  | inactive | inactive | inactive | 
N#Cc1cc(C(=O)c2ccccc2O)cn(-c2nccs2)c1=O | inactive | 112 µM (active) |  | 47.8 µM (active) |  |  | 100 µM (active) | inactive | 39.8 µM (active) | 
C=CCSc1nc(-c2ccc(OC)cc2)c(C#N)c(=O)n1CC=C | inactive | inactive | 1.63% [at 17.1 µM, percent relative to cAMP agonist control] | inactive | -30% [at 30.8 µM] | -17.1% [at 30.8 µM] |  |  |  | 
Nc1[nH]c(C(=O)c2ccccc2)c(-c2ccccc2C(F)(F)F)c1C(=O)NCCc1cccs1 | inactive | inactive |  | inactive |  |  | inactive | inactive | inactive | 
CCOC(=O)c1c(NC(=O)c2ccc(S(=O)(=O)N3CCC(C)CC3)cc2)sc2c1CCN(C(C)C)C2 | inactive | 89.1 µM (active) |  |  |  |  | 31.6 µM (active) | inactive | 44.7 µM (active) | inactive [at 12.7 µM]

From PubChem BioAssay (NCATS)
